The values below come from PubChem BioAssay (NCI).

The panel holds about 83,000 compounds, 20% with a hit somewhere; the sample as a whole holds those more often.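 Percent growth is the endpoint: 0 to 100 indicates growth inhibition (40 means 60% inhibition), 0 means no net growth, and negative values indicate cell death.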 A number with no mark means an inactive call. Active and inactive are the calls of the source. How the source made its calls: active means growth percent below 10; inactive means the rest.

The subject of one assay is NCI-H460 lung. Description: NCI-60 one-dose screen, 48 h (100 = growth as untreated, 0 = no growth, -100 = all killed). Particulars: 10 µM.
On to `COC(=O)[C@@H]1[C@H](O)[C@H](C)[C@H](O)[C@@](C)(O)/C=C\C=C(C)C(=O)Nc2c(C)c(OC(C)=O)c3c(c2O)C(=O)C(C)=C2OCOC(=C23)C(C)=C[C@@](C)(O)[C@H](O)[C@@H](C)[C@H]1OC(C)=O`, for which the growth was 127%.

In the case of `O=C(CC(C(=O)c1ccccc1)N1CCOCC1)c1ccccc1` (stereo not drawn), the growth is 102%.

`COc1ccc(-c2nc(-c3nc4cc(Cl)c(F)cc4[nH]3)c3ccccn23)cc1`: the growth was 81.1%.

As to `CCCCCCCCCCCC[n+]1ccc(C(N)=O)cc1`, the growth was 16.8%.

Regarding `COC(=O)C1=NNC(=S)N(c2cc(C)[nH]n2)C(=O)C1`, the growth was 111%.

Turning to `CCN1Cc2c(/C=C/c3ccccc3)nc3ccc(OC)cc3c2N(c2cccc(Cl)c2)C1`, the growth was 71.7%.

For `O=C(Nc1ccncc1)C(=O)c1cn(S(=O)(=O)c2cccc3ccccc23)c2ccccc12`, the growth was 85.7%.

Regarding `CCN(CC)CCOc1nc2cc(OC)c(OC)cc2c2c1-c1ccc(OC)cc1C2=O`, the growth is 25.6%.

In the case of `Nc1c(C(=O)Nc2cccc(F)c2)sc2nc3c(cc12)C(=O)CCC3`, the growth is 11.5%.

Turning to `CN(C)C=Nc1cc(Cl)ccc1Cl`, the growth was 116%.

Consider `CC12O[C@H](C[C@@H](O)[C@H]1O)n1c3ccccc3c3c4c(c5c6ccccc6n2c5c31)C(=O)N(CCCN)C4=O`, for which the growth was 10.4%.

For the molecule `S=C1SCC(c2ccccc2)S1` (stereo not drawn), the growth is 114%.

In the case of `N=C(N)c1ccc(-c2ccc(-c3cccs3)o2)cc1`, the growth is 0.151% (active).

For the molecule `CC(C)(C)c1cc(Br)cc(C(C)(C)C)c1O`, the growth is 117%.

Take `COc1cc(C(=O)/C=C/c2cc(-c3cc(OC)c(OC)c(OC)c3)n[nH]2)cc(OC)c1OC`: the growth was 29.7%.

With `COc1cc(NC(=O)CCSc2nc3ccc(Cl)cc3c(=O)n2Cc2ccccc2)cc(OC)c1OC`, the growth was 81.8%.

On to `COc1ccc(-c2nn(-c3cccc(NC(=O)Nc4cccc(C(F)(F)F)c4)c3)cc2-c2ccncc2)cc1Cl`, for which the growth was 2.43% (active).

As for `COc1ccc(-c2nn(-c3cccc(NC(=O)c4ccc(Cl)c(Cl)c4)c3)cc2-c2ccncc2)cc1Cl`, the growth is 79.4%.

Regarding `CC(C)(C#N)Nc1ccccc1`, the growth is 109%.

Consider `O=S(=O)(Nc1ccccn1)c1ccc(N=Nc2ccc(O)c3ncccc23)cc1`, for which the growth is 5.48% (active).

On to `CC(C)C[C@H](NC(=O)[C@H](Cc1cccc2ccccc12)NS(=O)(=O)c1cccc2cccnc12)B(O)O`, for which the growth is -53.2% (active).

Turning to `COc1cc(Cl)cc(-c2nn(-c3cccc(NC(=O)Nc4ccc(Cl)c(C(F)(F)F)c4)c3)cc2-c2ccncc2)c1`, the growth is 2.76% (active).

For the molecule `O=C(Nc1ccc(CN2CCc3nc4cc(O)c(O)cc4cc32)cc1)c1ccc(Cl)c(Cl)c1`, the growth is 102%.

Regarding `CN(C)Cc1cn(-c2ncc(-c3ccc(C(F)(F)F)cc3)c(NC3CCCCCC3)n2)nn1`, the growth is 93.4%.

As to `O=C(CSSCC(=O)c1ccc(Cl)cc1)c1ccc(Cl)cc1`, the growth was 35.8%.

For `COc1ccc2c(c1OC)O/C(=C\c1ncc([N+](=O)[O-])n1C)C2=O`, the growth is -20.8% (active).

As to `Nc1ncn([C@@H]2O[C@H](CO)[C@@H](O)[C@H]2O)c(=O)n1`, the growth was -1.73% (active).

Consider `CSC1=NCCCC1`, for which the growth is 108%.

Turning to `COc1ccc(/C=C2/CN(CCC#N)C/C(=C\c3ccc(OC)cc3)C2=O)cc1`, the growth was 2.6% (active).

Regarding `c1ccc([C@H]2CN3CCSC3=N2)cc1`, the growth is 114%.

With `COc1cc(Cl)cc(-c2nn(-c3cccc(NC(=O)c4ccc(N5CCOCC5)c(C(F)(F)F)c4)c3)cc2-c2ccncc2)c1`, the growth was 29.3%.

On to `COc1ccc(OC)c(/C=C/c2nc(SCc3ccccc3)n(-c3ccc(Cl)cc3)n2)c1`, for which the growth is 24.4%.

Turning to `COc1ccc(N=C2C(=Nc3ccc(OC)cc3)N(c3ccc(N(C)C)cc3)C(=S)N2c2ccc(OC)cc2)cc1`, the growth is 85%.

Take `CCCCCCN1CCN(Cc2ccc(N(CC)CC)cc2)C(=O)C1=O`: the growth is 10.5%.

Consider `N#Cc1ncc(-c2ccc(C(F)(F)F)cc2)c(NCc2cc(C(F)(F)F)cc(C(F)(F)F)c2)n1`, for which the growth was 2.11% (active).

In the case of `COc1ccc2c(c1)O/C(=C\c1ccc([N+](=O)[O-])s1)C2=O`, the growth is 2.82% (active).

`CCCCN(CCCC)c1cc(C(=O)CCCCCN)c2ccccc2n1`: the growth was 31.8%.

Take `O=C(O)CCCCSc1ncnc2nc[nH]c12`: the growth is 109%.

Consider `O=C(Nc1cccc(-n2cc(-c3ccncc3)c(-c3ccc(O)c(Cl)c3)n2)c1)c1cc(C(F)(F)F)cc(C(F)(F)F)c1`, for which the growth is 21.5%.

A further assay deals with NCI-H522 lung. Described as above. To be noted: 10 µM.
With `COC(=O)[C@@H]1[C@H](O)[C@H](C)[C@H](O)[C@@](C)(O)/C=C\C=C(C)C(=O)Nc2c(C)c(OC(C)=O)c3c(c2O)C(=O)C(C)=C2OCOC(=C23)C(C)=C[C@@](C)(O)[C@H](O)[C@@H](C)[C@H]1OC(C)=O`, the growth is 105%.

For the molecule `O=C(CC(C(=O)c1ccccc1)N1CCOCC1)c1ccccc1` (stereo not drawn), the growth is 74.7%.

As to `COc1ccc(-c2nc(-c3nc4cc(Cl)c(F)cc4[nH]3)c3ccccn23)cc1`, the growth is 39.5%.

For `CCCCCCCCCCCC[n+]1ccc(C(N)=O)cc1`, the growth is 4.75% (active).

`COC(=O)C1=NNC(=S)N(c2cc(C)[nH]n2)C(=O)C1`: the growth was 103%.

Turning to `CCN1Cc2c(/C=C/c3ccccc3)nc3ccc(OC)cc3c2N(c2cccc(Cl)c2)C1`, the growth is 63.7%.

For `O=C(Nc1ccncc1)C(=O)c1cn(S(=O)(=O)c2cccc3ccccc23)c2ccccc12`, the growth was 48%.

As to `CCN(CC)CCOc1nc2cc(OC)c(OC)cc2c2c1-c1ccc(OC)cc1C2=O`, the growth was 73.9%.

In the case of `Nc1c(C(=O)Nc2cccc(F)c2)sc2nc3c(cc12)C(=O)CCC3`, the growth was 5.31% (active).

As for `CN(C)C=Nc1cc(Cl)ccc1Cl`, the growth was 97.2%.

Turning to `CC12O[C@H](C[C@@H](O)[C@H]1O)n1c3ccccc3c3c4c(c5c6ccccc6n2c5c31)C(=O)N(CCCN)C4=O`, the growth was -2.33% (active).

Consider `S=C1SCC(c2ccccc2)S1` (stereo not drawn), for which the growth was 131%.

For the molecule `N=C(N)c1ccc(-c2ccc(-c3cccs3)o2)cc1`, the growth was 61.9%.

Consider `CC(C)(C)c1cc(Br)cc(C(C)(C)C)c1O`, for which the growth was 115%.

`COc1cc(C(=O)/C=C/c2cc(-c3cc(OC)c(OC)c(OC)c3)n[nH]2)cc(OC)c1OC`: the growth was -75.5% (active).

Regarding `COc1cc(NC(=O)CCSc2nc3ccc(Cl)cc3c(=O)n2Cc2ccccc2)cc(OC)c1OC`, the growth was -9.19% (active).

As for `COc1ccc(-c2nn(-c3cccc(NC(=O)Nc4cccc(C(F)(F)F)c4)c3)cc2-c2ccncc2)cc1Cl`, the growth was -6.94% (active).

For `COc1ccc(-c2nn(-c3cccc(NC(=O)c4ccc(Cl)c(Cl)c4)c3)cc2-c2ccncc2)cc1Cl`, the growth is 33.3%.

As to `CC(C)(C#N)Nc1ccccc1`, the growth is 94.1%.

`O=S(=O)(Nc1ccccn1)c1ccc(N=Nc2ccc(O)c3ncccc23)cc1`: the growth is -21.6% (active).

`CC(C)C[C@H](NC(=O)[C@H](Cc1cccc2ccccc12)NS(=O)(=O)c1cccc2cccnc12)B(O)O`: the growth is -56.4% (active).

Take `COc1cc(Cl)cc(-c2nn(-c3cccc(NC(=O)Nc4ccc(Cl)c(C(F)(F)F)c4)c3)cc2-c2ccncc2)c1`: the growth is -10.4% (active).

`O=C(Nc1ccc(CN2CCc3nc4cc(O)c(O)cc4cc32)cc1)c1ccc(Cl)c(Cl)c1`: the growth was 101%.

With `CN(C)Cc1cn(-c2ncc(-c3ccc(C(F)(F)F)cc3)c(NC3CCCCCC3)n2)nn1`, the growth was 73.5%.

For `O=C(CSSCC(=O)c1ccc(Cl)cc1)c1ccc(Cl)cc1`, the growth was 58%.

Take `COc1ccc2c(c1OC)O/C(=C\c1ncc([N+](=O)[O-])n1C)C2=O`: the growth was -54.5% (active).

`Nc1ncn([C@@H]2O[C@H](CO)[C@@H](O)[C@H]2O)c(=O)n1`: the growth is 4.49% (active).

Consider `CSC1=NCCCC1`, for which the growth was 102%.

For `COc1ccc(/C=C2/CN(CCC#N)C/C(=C\c3ccc(OC)cc3)C2=O)cc1`, the growth is -28% (active).

As for `c1ccc([C@H]2CN3CCSC3=N2)cc1`, the growth is 90.8%.

Consider `COc1cc(Cl)cc(-c2nn(-c3cccc(NC(=O)c4ccc(N5CCOCC5)c(C(F)(F)F)c4)c3)cc2-c2ccncc2)c1`, for which the growth was 52.7%.

For the molecule `COc1ccc(OC)c(/C=C/c2nc(SCc3ccccc3)n(-c3ccc(Cl)cc3)n2)c1`, the growth was 66.6%.

As for `COc1ccc(N=C2C(=Nc3ccc(OC)cc3)N(c3ccc(N(C)C)cc3)C(=S)N2c2ccc(OC)cc2)cc1`, the growth is 84.8%.

With `CCCCCCN1CCN(Cc2ccc(N(CC)CC)cc2)C(=O)C1=O`, the growth is -7.64% (active).

Take `N#Cc1ncc(-c2ccc(C(F)(F)F)cc2)c(NCc2cc(C(F)(F)F)cc(C(F)(F)F)c2)n1`: the growth is 12.2%.

`COc1ccc2c(c1)O/C(=C\c1ccc([N+](=O)[O-])s1)C2=O`: the growth was -72.5% (active).

Regarding `CCCCN(CCCC)c1cc(C(=O)CCCCCN)c2ccccc2n1`, the growth was 76.9%.

In the case of `O=C(O)CCCCSc1ncnc2nc[nH]c12`, the growth was 84.1%.

On to `O=C(Nc1cccc(-n2cc(-c3ccncc3)c(-c3ccc(O)c(Cl)c3)n2)c1)c1cc(C(F)(F)F)cc(C(F)(F)F)c1`, for which the growth was 24.3%.
